Only some compounds are listed: those with a hit (about 2% of all), similar ones and a draw of the others.
ABCB6 inh 2 – ABCB6 transporter inhibitors, primary screen, K562-ABCB6 cells, flow cytometry, MLPCN library | ATP-binding cassette sub-family B member 6 (Homo sapiens), Q9NP58 | K562-ABCB6 porphyrin accumulation, 1 h; hits give low values | fluorescence ratio to DMSO, % at 10 µM | 360,000 compounds, 0.19% hits | AID 602162, 2011;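 active means fluorescence ratio to DMSO below 75%, the collection mean minus 3 SD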;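 further: signal is porphyrin accumulated inside mitochondria; 100% equals median channel fluorescence of DMSO control wells; lower ratio means ABCB6 inhibition with less porphyrin fluorescence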
Exocytosis inh – LAMP-1 surface exposure blockers, TALL-104 cells – cell-based, flow cytometry, MLPCN library, primary screen. TALL-104 LAMP-1 surface exposure; cells stimulated with thapsigargin and PMA. inhibition, % at 10 µM. 360,000 compounds, 0.66% hits. AID 651702, 2012;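 active means inhibition above about 55%, limit read from the data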
PG9 Ab binder – binders of HIV-1 gp120 antibody PG9, primary screen, biochemical, TR-FRET. inhibition, % at 6.7 µM. HIV-1 gp120 / PG9 antibody interaction. AID 624416, 2012. 360,000 compounds, 0.43% hits. TR-FRET gp120-PG9 antibody binding; in the data active means inhibition above about 8.5%
Rev-erbA mod – modulators of Rev-erb alpha DNA binding, primary screen, biochemical, FITC-DNA, fluorescence polarization, uHTS; AID 1259318, 2017; activity, % at 10 µM; 370,000 compounds, 0.79% hits; Rev-erbα–FITC-DNA binding, 90 min;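 active means activity above about 14%, limit read from the data; passing the limit was not always enough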;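 further: 0% = DMSO wells with 35 nM protein and 100% = DMSO wells with 750 nM protein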
VLA-4 inh – inhibition in human VLA-4 binding assay, primary screen, VLA-4 allosteric modulator project, MLPCN library, flow cytometry, VLA-4 expressing cells; inhibition, % (about 7 µM as worked out from the volumes in the protocol); Integrin alpha-4 (Homo sapiens), P13612; ligand binding flow cytometry; 330,000 compounds, 0.2% hits; in the data active means inhibition above about 50%
NR1D1 mod conf – modulators of Rev-erb alpha DNA binding, confirmation, biochemical, FITC-DNA, fluorescence polarization, single point; shares compounds with Rev-erbA mod; 90 min; activation, % at 25 µM; 3,000 compounds, 61% hits;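 active means activation at or above a set limit, or at least 3 SD above the negative control mean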;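 further: 0% = 35 nM protein with DMSO and 100% = 750 nM protein high control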
RORg counter – modulation of RORgamma DNA binding, dose response, counter-screen for Rev-erb alpha modulator project, biochemical, fluorescence polarization, FITC-DNA | IC50, µM | 910 compounds, 8% hits | purified RORgamma protein-FITC-DNA binding | shares compounds with Rev-erbA mod;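 active means Compounds whose fitted half-maximal concentration for disrupting protein-DNA binding is below 10 micromolar; the record names Rev-erb in its text, so the target is in doubt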
Active calls of the source: *.

How did Cc1ccc(S(=O)(=O)N(C)[C@H]2C[C@H]3c4cc(N5CCOCC5)ccc4CCN3C[C@H]2[C@H](C)O)cc1 do in these assays?
Rev-erbA mod: -3

How did O=C(CCCCCn1c(=S)[nH]c2ccc(N3CCOCC3)cc2c1=O)NCc1ccccc1Cl do in these assays?
ABCB6 inh 2: 93; Exocytosis inh: 0; PG9 Ab binder: -1; Rev-erbA mod: -2; VLA-4 inh: -4

How did O=C(c1cccc(F)c1)N(Cc1ccccn1)CC1CCCO1 (configuration not stated) do in these assays?
Rev-erbA mod: -8

Results for CCc1sc2nc(SCC(=O)Nc3cc(C)on3)n(-c3cccc(OC)c3)c(=O)c2c1C ?
ABCB6 inh 2: 102; Exocytosis inh: -2; PG9 Ab binder: 8; Rev-erbA mod: 34*; VLA-4 inh: 8; NR1D1 mod conf: 22*

What do the screens show for `Nc1cccc(N2C(=O)c3cccc4c(N)ccc(c34)C2=O)c1`?
ABCB6 inh 2: 148; Exocytosis inh: -10; PG9 Ab binder: -15; Rev-erbA mod: 80*; VLA-4 inh: -256; NR1D1 mod conf: 64*; RORg counter: >40

What do the screens show for `Cc1oc2c(C)c(O)ccc2c(=O)c1-c1ccc2ccccc2n1`?
ABCB6 inh 2: 88; Exocytosis inh: -3; PG9 Ab binder: 3; Rev-erbA mod: 23*; VLA-4 inh: -1; NR1D1 mod conf: 20*

Results for COc1cc(NC(=O)c2n[nH]c(=O)c3ccccc23)cc(OC)c1 ?
ABCB6 inh 2: 98; Exocytosis inh: -1; PG9 Ab binder: 7; Rev-erbA mod: 26*; VLA-4 inh: 3; NR1D1 mod conf: 20*

Results for COc1ccc(CNC(=O)CN(C)Cc2ccc(C(C)(C)C)cc2)cc1 ?
ABCB6 inh 2: 95; Exocytosis inh: 32; PG9 Ab binder: -1; Rev-erbA mod: 25*; VLA-4 inh: 6; NR1D1 mod conf: -3

What do the screens show for `COc1ccc(CNC(=O)[C@@H](Cc2ccccc2)NC(=O)[C@H]2O[C@@H](n3cnc4c(=O)[nH]c(N)nc43)[C@H](O)[C@@H]2O)cc1`?
PG9 Ab binder: 0; Rev-erbA mod: -4

What do the screens show for `CN1CCN(C(=O)c2cc3nc(-c4ccc(Cl)cc4)cc(C(F)(F)F)n3n2)CC1`?
ABCB6 inh 2: 97; Exocytosis inh: 2; PG9 Ab binder: -1; Rev-erbA mod: -6; VLA-4 inh: -10

How did COc1nc2ccc(C)cc2cc1-c1noc(-c2cccnc2)n1 do in these assays?
ABCB6 inh 2: 97; Exocytosis inh: inconclusive; PG9 Ab binder: -2; Rev-erbA mod: 35*; VLA-4 inh: 0; NR1D1 mod conf: 7

How did CCNC(=O)Cc1c(OC)ccc2cc(Br)ccc12 do in these assays?
ABCB6 inh 2: 94; Exocytosis inh: 0; PG9 Ab binder: 7; Rev-erbA mod: -3; VLA-4 inh: -4

What do the screens show for `COc1ccc2nc(SCC(=O)Nc3cc(C)on3)c(C#N)cc2c1`?
ABCB6 inh 2: 100; Exocytosis inh: -7; PG9 Ab binder: -5; Rev-erbA mod: 61*; VLA-4 inh: -2; NR1D1 mod conf: 27*

How did CC1CC(=O)N(c2ccc(NCCc3ccc(O)cc3)c([N+](=O)[O-])c2)C1=O (configuration not stated) do in these assays?
ABCB6 inh 2: 93; Exocytosis inh: -2; PG9 Ab binder: 0; Rev-erbA mod: 19*; VLA-4 inh: 3; NR1D1 mod conf: 7

What do the screens show for `CCN(C[C@H]1N[C@@](Cc2ccccc2)(C(=O)OC)[C@H]2C(=O)N(Cc3ccccc3)C(=O)[C@@H]12)S(=O)(=O)c1ccc(F)cc1`?
ABCB6 inh 2: 98; Exocytosis inh: 8; PG9 Ab binder: -1; Rev-erbA mod: -5; VLA-4 inh: 37

What do the screens show for `O=C(c1cc2cc(Cl)ccc2[nH]1)N1CCc2ccccc2C1`?
ABCB6 inh 2: 102; Exocytosis inh: 36; PG9 Ab binder: 1; Rev-erbA mod: 60*; VLA-4 inh: -81; NR1D1 mod conf: 6

Results for CNC(=O)C[C@H]1CC[C@H]2[C@@H](COc3ccc(NC(=O)Nc4ccccc4)cc3C(=O)N2C)O1 ?
Rev-erbA mod: 28*; NR1D1 mod conf: 14*

How did CN1CC=C(c2ccccc2)N(c2ccccc2)C1=O do in these assays?
Rev-erbA mod: -1

How did COc1ccc(-n2c(SCC(=O)Nc3ccc(S(=O)(=O)Nc4nccs4)cc3)nnc2-c2ccco2)cc1 do in these assays?
Rev-erbA mod: -8

What do the screens show for `CCc1cccc(NS(=O)(=O)c2cccc3cccnc23)c1`?
ABCB6 inh 2: 98; Exocytosis inh: -3; PG9 Ab binder: 0; Rev-erbA mod: -4; VLA-4 inh: -4

What do the screens show for `CC(C)(C)c1ccc(C(=O)NCC(=O)OCC(=O)c2ccc3c(c2)-c2ccccc2C3)cc1`?
ABCB6 inh 2: 91; Exocytosis inh: -6; PG9 Ab binder: -2; Rev-erbA mod: 26*; VLA-4 inh: 1; NR1D1 mod conf: 8

How did CN1C(=O)c2cc(NC(=O)c3ccccc3)ccc2OC[C@H]2O[C@@H](CC(=O)NCC3CC3)CC[C@@H]21 do in these assays?
Rev-erbA mod: 34*; NR1D1 mod conf: 22*

How did COC(=O)[C@]12C[C@H](CC(=O)N3CCSCC3)C(=O)N(CCc3ccc(OC)c(OC)c3)C1=C[C@H](C1CCCC1)O[C@@H]2C do in these assays?
Rev-erbA mod: 4

How did N#Cc1ccc(C#Cc2ccc3oc4ccccc4c(=O)c3c2)cc1 do in these assays?
ABCB6 inh 2: 96; Exocytosis inh: -5; PG9 Ab binder: -1; Rev-erbA mod: 16*; VLA-4 inh: 16; NR1D1 mod conf: 17

What do the screens show for `Cc1ccc(Nc2nccc(N(C)c3ccc4c(C)n(C)nc4c3)n2)cc1S(N)(=O)=O`?
Rev-erbA mod: 2

How did O=C1C(NC(=O)C(F)(F)Br)CCCCN1Cc1cccc(C(F)(F)F)c1 (configuration not stated) do in these assays?
Rev-erbA mod: 1

Results for CCOC(=O)Cn1c(=NC(=O)C2CC2)sc2c(C)cc(C)cc21 ?
ABCB6 inh 2: 92; Exocytosis inh: -3; PG9 Ab binder: 21*; Rev-erbA mod: 18*; VLA-4 inh: 9; NR1D1 mod conf: -8

How did Cc1nc(NC(=O)c2cncc(Br)c2)ccc1Br do in these assays?
ABCB6 inh 2: 103; Exocytosis inh: 7; PG9 Ab binder: 0; Rev-erbA mod: 62*; VLA-4 inh: -7; NR1D1 mod conf: 55*; RORg counter: >40
